Sampled rows, rich in hits. Any-hit rate of the full collection: about 19%.
TDP1 cell noCPT – qHTS for Inhibitors of human tyrosyl-DNA phosphodiesterase 1 (TDP1): qHTS in cells in absence of CPT; DT40 Tdp1-/- hTDP1 cells, no CPT, ATP luminescence, 48 h; Potency, µM (highest dose often 46.2 µM), for the others: at the highest dose activity change, negative = growth inhibition, actives largely listed as inhibitors; 420,000 tested, 15% active; AID 686978, 2013; further: potency means the concentration at half of the fitted maximal effect; nearly all actives have a fitted effect of over 55% in size
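Readout: luminescence from CellTiter-Glo after 30 min in the dark at RT. Cells: DT40 Tdp1-/- with stable hTDP1, 400/well. Exposure: compounds alone, ≥48 hr, 37 °C.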
Giardia kill – Giardia lamblia killing. Giardia lamblia trophozoite viability. activity change, % at 7.66 µM, hits read low. 340,000 tested, 0.15% active; in the data active means activity change below about -80%; inconclusive means between about -30% and that limit;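 further: parasites exposed to compound for two days anaerobically before the ATP read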
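ATP-content bioluminescence gauges trophozoite survival. Cells (100/well) receive compound and incubate anaerobically for 48 hrs at 37 deg C; detection reagent follows for 15-30 min at room temperature.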
IL-1B inflam inh – inflammasome signaling inhibition, IL-1 beta readout; AID 743279; activity change, % at 57.5 µM; THP-1 LPS/ATP IL-1B secretion, AlphaLISA, 16 h; stronger effect = lower value; 360,000 tested, 4.7% active; in the data active means activity change below about -50%; inconclusive means mostly about -30% to -49%
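THP-1 cells pretreated 1 hr with compounds (up to 57.5 uM final), then stimulated with LPS (250 ng/mL final) plus ATP (1.25 mM final); secreted IL-1B measured by AlphaLISA after 16 hr, decreased signal indicating inhibition.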
ELG1 repair inh – ELG1-dependent DNA repair inhibition; HEK293T ELG1-luciferase reporter, luminescence, 16 h; DNA damage induced by 5-fluorouridine; 330,000 tested, 2.3% active; Potency, µM (doses to about 46.1 µM), for the others: at the highest dose activity change, negative = inhibition, most hits filed as inhibitors; further: potency means the concentration at half of the fitted maximal effect; nearly all actives have a fitted effect of over 55% in size
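5-Fluorouridine DNA damage + compound/DMSO, 2,000 cells/well, 16 h, 37 °C/5% CO2. ONE-Glo, 30 min RT, luminescence. Readout = decrease in reporter signal.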
TDP1 block – inhibitors of human tyrosyl-DNA phosphodiesterase TDP1; recombinant TDP1, AlphaScreen DNA substrate cleavage; Potency, µM (top dose mostly 130 µM), for the others: at the highest dose activity change, negative = inhibition, most hits filed as inhibitors; 350,000 tested, 0.28% active; further: potency means the concentration at half of the fitted maximal effect; nearly all actives have a fitted effect of over 40% in size
Target sequence (Q9NUW8 whole entry, looked up): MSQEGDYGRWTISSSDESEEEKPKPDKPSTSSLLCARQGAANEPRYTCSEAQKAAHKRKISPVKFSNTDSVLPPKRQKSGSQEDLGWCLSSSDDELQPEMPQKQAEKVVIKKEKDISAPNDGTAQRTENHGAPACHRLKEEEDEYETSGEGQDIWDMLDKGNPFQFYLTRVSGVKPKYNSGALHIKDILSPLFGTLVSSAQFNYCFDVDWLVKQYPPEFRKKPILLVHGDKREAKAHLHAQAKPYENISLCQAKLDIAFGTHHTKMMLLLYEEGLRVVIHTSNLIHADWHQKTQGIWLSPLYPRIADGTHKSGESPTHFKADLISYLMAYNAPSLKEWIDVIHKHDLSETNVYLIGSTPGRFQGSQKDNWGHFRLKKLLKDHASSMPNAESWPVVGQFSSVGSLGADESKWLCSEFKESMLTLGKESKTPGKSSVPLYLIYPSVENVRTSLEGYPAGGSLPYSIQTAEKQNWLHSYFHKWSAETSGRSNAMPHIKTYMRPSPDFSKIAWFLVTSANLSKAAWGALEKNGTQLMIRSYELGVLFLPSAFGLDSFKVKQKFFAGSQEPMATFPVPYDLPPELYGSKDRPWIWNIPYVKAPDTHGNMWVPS
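AlphaScreen read-out: signal falls as enzyme removes the 3' tyrosine-FITC from a 5'-biotinylated DNA oligo (15 nM, 5 min, RT). Enzyme was E. coli-made recombinant Tdp1 at 1 nM, exposed to compound for 15 min beforehand; beads 10 ug/ml, 10 min.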
TDP1 cell CPT – DT40-hTDP1 cell growth loss with CPT; chicken DT40 Tdp1-/-;hTDP1 cells + 20 nM CPT, ATP luminescence, 48 h; Potency, µM (titrated, usually from 46.2 µM), inactives show at the top dose activity change, negative = growth inhibition, usual class: inhibitors; 420,000 tested, 12% active; AID 686979; further: potency means the concentration at half of the fitted maximal effect; nearly all actives have a fitted effect of over 55% in size
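Chicken DT40 Tdp1-/- cells stably complemented with human TDP1 were seeded at 400 cells/well in medium containing 20 nM camptothecin, exposed to pin-transferred compounds, and grown at 37 °C for at least 48 hr. Viability was read as ATP luminescence.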
The depositor's hits bear a star; ? = inconclusive; nt = no result shown; ! = not active in a repeat; [ ] = another dose, or the depositor's remark. Unless noted, the call rests on the fitted dose curve; in most records, active means well fitted curve in the direction sought with a large enough effect; inconclusive means small, poorly fitted or top-dose-only effect, or another doubt; inactive means no such curve, though single readings can be large; an effect the other way counts as inactive or inconclusive. On the % scale 0 is the no-effect control and ±100 the full control effect.

SMILES	TDP1 cell noCPT	Giardia kill	IL-1B inflam inh	ELG1 repair inh	TDP1 block	TDP1 cell CPT
O=c1c2ccccc2on1-c1ccccc1	-0.4%	nt	-0.8	nt	nt	3.1%
CCCN1C(=O)c2[nH]nc(-c3ccc(F)cc3)c2C1c1ccc(O)c(OCC)c1 (stereo unspecified)	?	nt	nt	nt	0.0%	?
O=[N+]([O-])c1ccc2cccnc2c1	-11.5%	nt	17.5	nt	nt	5.3%
Clc1nc(NCc2cccnc2)nc(N2CCOCC2)n1	-5.8%	-1.1	44.4	-2.9%	2.4%	-2.1%
COc1ccc(C2c3c(ncn(CCCN4CCOCC4)c3=N)Oc3ccc4ccccc4c32)cc1OC (stereo unspecified)	13µM*	2.5	0.0	?	7.1%	23.1µM*
CC(=O)Nc1cccc(-c2ccnc3c2CC(C(=O)Nc2ccc(F)c(Cl)c2)O3)c1 (stereo unspecified)	18.4µM*	nt	-18.5	nt	nt	18.4µM*
O=C(CSc1nnc(-c2ccc3c(c2)OCO3)o1)Nc1ncc(C(F)(F)F)cc1Cl	16.4µM*	-10.2	25.2	-8.0%	7.2%	?
COC(=O)c1[nH]c2ccc(C)cc2c1NC(=O)CN1CCN(Cc2ccccc2)CC1	25.9µM*	-18.1	-1.2	8.2µM*	4.9%	18.4µM*
CC1CC(N(C(=O)c2ccc(Cl)cc2)c2ccccc2)c2ccccc2N1C(=O)c1ccco1 (stereo unspecified)	5.8µM*	4.7	?	?	2.2%	11.6µM*
N#CC(=C(O)COC(=O)CCC1CCCCC1)c1nc2ccccc2[nH]1	5.17µM*	6.3	-98.5*	nt	nt	5.8µM*
OCc1nc2ccccc2n1CCc1ccccc1	2.6%	-26.3	10.1	5.7%	3.4%	-0.8%
OC1CCC2Cc3ccccc3N=C12 (stereo unspecified)	-23.9%	nt	nt	nt	10.7%	7.3%
O=C(Nc1ccc(S(=O)(=O)N2CCOCC2)cc1)c1cccc(Br)c1	-8.2%	8.9	-8.2	9.5%	nt	-2.2%
Oc1ccc(Nc2nc3ccccc3nc2Nc2ccc(O)cc2)cc1	2.31µM*	-2.2	-4.1	?	-1.8%	1.64µM*
CN1c2ccccc2N(C)C1(C)c1cccc2ccccc12	3.26µM*	1.8	40.5	3.0%	2.7%	5.8µM*
CCOc1ccc(S(=O)(=O)NC(Cc2c[nH]c3ccccc23)C(=O)O)cc1 (stereo unspecified)	-12.2%	-10.9	15.8	1.0%	nt	2.9%
Cc1ccc(C)c(NC2=C(c3ccc(C(F)(F)F)cc3)C(=O)c3ccccc32)c1	5.8µM*	nt	nt	nt	7.5%	5.8µM*
S=C(NCc1ccco1)N1CCC(c2nc3ccccc3o2)CC1	16.0%	0.8	-15.5	?	6.1%	-2.4%
O=C(OCC(=O)N1CCN(c2ccccc2)CC1)c1ccc2ncsc2c1	-24.4%	-10.7	16.8	-18.3%	nt	-18.9%
COc1cc(CN(C(=O)c2ccc(OC(C)C)cc2)C2CCS(=O)(=O)C2)cc(OC)c1OC (stereo unspecified)	-17.4%	nt	nt	nt	3.7%	-8.6%
Cc1cccc2cc(CN(Cc3ccc(F)cc3)C(=O)N(C)C)c3nnnn3c12	20.6µM*	35.4	0.5	-17.8%	2.1%	23.1µM*
O=C(/C=C/c1ccccc1)c1ccc2c(c1)OCCCCO2	?	-15.1	-78.2*	?	0.0%	-29.4%
CC(O)(c1ccc(F)c(F)c1)c1nc(-c2cccc(C(F)(F)F)c2)cs1 (stereo unspecified)	?	nt	-15.7	nt	nt	18.4µM*
COc1ccc(NC(=O)c2nc(S(=O)(=O)Cc3ccc(C)cc3)ncc2Cl)cc1	2.06µM*	nt	nt	nt	-4.7%	16.4µM*
COc1ccc(C(=O)/C=C/c2ccccc2C(F)(F)F)cc1	23.1µM*	-1.2	-73.1*	?	0.0%	29.1µM*
SMILES	TDP1 cell noCPT	Giardia kill	IL-1B inflam inh	ELG1 repair inh	TDP1 block	TDP1 cell CPT
Clc1ccc(-c2nc3ccncc3[nH]2)cc1	?	-11.1	4.3	?	-2.3%	10.3µM*
CCOc1ccc(OCC(=O)N2CCN(S(=O)(=O)c3ccccc3)CC2)cc1	-19.7%	nt	-25.9	nt	nt	-26.0%
O=C(CN1C(=O)c2cccnc2Oc2ccc(Cl)cc21)NC1CCCCCC1	-0.8%	-17.8	0.0	?	-3.0%	-14.4%
CCC[C@@H](CN[C@@H](CNC)[C@H](C)CC)NCC1CCC(C(C)(C)C)CC1 (stereo partly specified)	0.651µM*	7.3	-52.5*	1.6%	nt	1.03µM*
Cc1ccc2c(c1)c1c(c(=O)n(Cc3ccccc3)c(=O)n1Cc1cccc(C(F)(F)F)c1)n2C	-28.5%	nt	nt	nt	0.0%	?
O=C(NCC(c1ccco1)S(=O)(=O)c1ccc(Cl)cc1)c1ccc(C(F)(F)F)cc1 (stereo unspecified)	11.6µM*	nt	nt	nt	-7.8%	9.2µM*
C=CCN1CC(C(=O)N2CCC(Cc3ccc(Cl)cc3)(C(=O)OCC)CC2)CC1=O (stereo unspecified)	-25.7%	0.1	17.5	0.5%	0.0%	?
COc1ccc(CCNC(=O)Cn2c(=O)n(-c3ccc(C)c(F)c3)c(=O)c3sccc32)cc1OC	14.6µM*	15.6	4.0	?	0.0%	9.2µM*
CCC(=O)N1CCC1(C)C(=O)NS(=O)(=O)c1cccc(C#N)c1 (stereo unspecified)	-3.8%	nt	22.5	nt	nt	?
CCN1CCN(Cc2ccc(NC(=O)c3cc(NC(=O)c4cncc(-c5cccs5)c4)cc(OC)c3)cc2C(F)(F)F)CC1	7.31µM*	6.4	-103.5*!	?	nt	16.4µM*
Cc1c(C(=O)N2CCOCC2)sc(NC(=O)c2ccccc2F)c1C#N	-11.2%	1.8	4.9	9.0%	-10.0%[0.0935 µM]	-5.9%
COc1c(/C=N/NC(=O)[C@H]2C[C@@H]2c2ccccc2)c(CCN(C)C(C)=O)cc2c1OCO2	-15.8%	-12.2	-9.0	13µM*	nt	-16.1%
Cn1nc(-c2ccccn2)nc2c(=O)n(C)c(=O)nc1-2	0.517µM*	-7.5	-93.6*	?	-1.2%	0.651µM*
C[N+](C)(CCCCCI)c1ccc(/C=C/c2nc3ccccc3s2)cc1	0.562µM*	nt	nt	nt	nt	1µM*
COc1ccc(NC(=O)CN(c2ccc([N+](=O)[O-])cc2)S(=O)(=O)c2ccccc2)c(OC)c1	?	-11.0	-0.8	-17.5%	-1.4%	?
CCOc1ccc(NC(=O)CN(C)C(=O)c2cn(-c3ccccc3)nc2-c2cccs2)cc1OCC	?	-14.2	0.0	20.6µM*	3.7%	18.4µM*
Cc1cc(C(F)(F)F)c2c(C)nn(-c3ccccc3)c2n1	?	-15.3	7.3	nt	nt	-26.6%
CCC(C)[C@H](N)c1nnc(SCc2ccc(Cl)c(Cl)c2)o1 (stereo partly specified)	nt	nt	nt	nt	3.2%	nt
